# Results with a measured potency or affinity are listed apart.
# Tests used:
# [1] = test system: Klebsiella pneumoniae; conditions: Concentration 32 ug.mL-1;; ASSAY_TEST Inhibition of Bacterial Growth; detection method Absorption (OD600); MEDIA CAMHB; plate type 384well; NBS; CORNING #3640; time 18 hr
# [2] = test system: Candida albicans; conditions: Concentration 32 ug.mL-1; ASSAY_TEST Inhibition of Fungal Growth; detection method Absorption (OD530)
# [3] = test system: Cryptococcus neoformans; conditions: Concentration 32 ug.mL-1; ASSAY_TEST Inhibition of Fungal Growth; detection method Resazurin; Absorption (OD600-OD570); plate type 384well; NBS; CORNING #3640
structure (smiles),measurement,setting,value
O=S(=O)(c1ccc2nncn2c1)N(Cc1cccc(F)c1)c1ccc2c(c1)OCCO2,Inhibition,[1],10.4%
same,Inhibition,[2],1.26%
same,Inhibition,[3],-5.06%
CCc1nnc2c(S(=O)(=O)N(Cc3ccccc3Cl)c3ccccc3)cccn12,Inhibition,[1],6.34%
same,Inhibition,[2],3.28%
same,Inhibition,[3],-4.36%
Cc1cc2nn(CC(=O)Nc3ccc(F)c(F)c3)c(=O)n2c(Nc2ccc(F)c(C)c2)n1,Inhibition,[1],10.55%
same,Inhibition,[2],1.57%
same,Inhibition,[3],-7.1%

# Reference: ChEMBL document CHEMBL4513146, “CO-ADD screening of Karazin Kharkiv National University (Ukraine) compounds”
